Screening data (PubChem)
PPC-1+TRAIL kill: compounds killing PPC-1 cancer cells with TRAIL present (potentiator screen, no TRAIL-free arm). PPC-1 cells + TRAIL, ATPLite viability luminescence. cell killing (% activity), % at 4 µM or 5 µM. AID 1443. 220,000 compounds, 0.41% hits;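 active = cell killing above 50% in the first pass at 4 µM, then a duplicate retest at 5 µM averaging 50% or more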;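 also: plate controls were cells with TRAIL plus DMSO for no effect and medium-only wells lacking cells for full effect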
C8 TRAIL sens: caspase-8 TRAIL sensitization. NB7+C8 cells + TRAIL, ATPlite viability luminescence. inhibition (viability loss, TRAIL sensitization), % at 10 µM. 360,000 compounds, 1% hits. AID 624354;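 active = compounds causing at least 50% loss of cell viability in the single-dose screen, relative to plate controls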
SENP6 block: blocks the human protease SENP6. Q9GZR1. Recombinant SENP6 catalytic domain, aminoluciferin luminescence. inhibition, % at 10 µM. 330,000 compounds, 1.8% hits. AID 2599;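 active = inhibition above about 50% at the single tested dose, limit read from the data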;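 also: plate controls were DMSO wells with enzyme for no effect and DMSO wells lacking enzyme for full effect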
Target sequence (Q9GZR1 628-1112 limits assumed): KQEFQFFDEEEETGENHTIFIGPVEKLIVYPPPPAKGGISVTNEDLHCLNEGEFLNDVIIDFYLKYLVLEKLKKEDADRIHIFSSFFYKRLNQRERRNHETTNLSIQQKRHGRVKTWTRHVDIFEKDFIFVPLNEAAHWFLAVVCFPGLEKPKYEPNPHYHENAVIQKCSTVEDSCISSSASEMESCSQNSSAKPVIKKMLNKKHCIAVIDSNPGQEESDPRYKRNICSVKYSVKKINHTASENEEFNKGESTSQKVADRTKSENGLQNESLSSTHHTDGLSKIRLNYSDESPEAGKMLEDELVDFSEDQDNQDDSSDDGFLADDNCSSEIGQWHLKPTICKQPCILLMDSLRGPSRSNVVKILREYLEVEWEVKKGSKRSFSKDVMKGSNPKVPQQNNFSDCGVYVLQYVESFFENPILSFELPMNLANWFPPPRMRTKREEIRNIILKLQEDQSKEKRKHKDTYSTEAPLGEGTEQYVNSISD
SENP7 block: blocks the human protease SENP7. inhibition, % at 5 µM. recombinant SENP7, Z-RLRGG-aminoluciferin luminescence, 40 min. AID 434973. Q9BQF6. 330,000 compounds, 1.5% hits;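 active = inhibition above about 50% at the single test dose, limit read from the data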;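 also: plate controls were DMSO with enzyme for no effect and no enzyme buffer wells for full effect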
SENP8 block-1: inhibitors of human SENP8 protease; inhibition, % at 20 µM; 360,000 compounds, 0.64% hits; recombinant SENP8, Nedd8 substrate fluorescence; AID 602440; Q96LD8; in the data active = inhibition mostly above about 40%, no sharp cut-off; inactive = mostly below about 27%
SENP8 block-2: blocks the human protease SENP8; purified SENP8, Z-RLRGG-aminoluciferin cleavage, luminescence; Q96LD8; inhibition, % at 10 µM; 330,000 compounds, 1.2% hits; in the data active = inhibition above about 50%
SENP8 confirm: human SENP8 inhibition, confirmed. shares compounds with SENP7 block. Recombinant SENP8, Z-RLRGG-aminoluciferin luminescence, 60 min. inhibition, % at 12.5 µM. 6,200 compounds, 40% hits. AID 488912;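 active = mean inhibition across replicates above about 50%, limit read from the data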
SENP6 confirm: human SENP6 inhibition, confirmed | shares compounds with SENP7 block | recombinant SENP6, Z-RLRGG-aminoluciferin luminescence | inhibition, % at 12.5 µM | 6,200 compounds, 58% hits
SENP7 confirm: human SENP7 inhibition, confirmed. 6,200 compounds, 69% hits. recombinant SENP7, Z-RLRGG-aminoluciferin luminescence, 40 min. inhibition, % at 12.5 µM. shares compounds with SENP7 block
Casp3 SENP sel: caspase-3 inhibition (SENP selectivity assay); AID 488918; inhibition, % at 12.5 µM; shares compounds with SENP7 block; purified caspase-3, Z-DEVD-aminoluciferin luminescence, 60 min; 6,200 compounds, 60% hits;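 active = mean inhibition above about 50%, limit read from the data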;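 also: plate controls were enzyme with DMSO for no effect and wells without caspase-3 for full effect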
Luc interf: counter-screen for SENP inhibitors: luminescence interference. shares compounds with SENP7 block. Pre-incubated SENP8/Z-RLRGG-aminoluciferin, luciferase luminescence interference. inhibition, % at 12.5 µM. 6,200 compounds, 39% hits. AID 488919;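 active = mean inhibition above about 50% when retested at one dose, limit read from the data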;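 also: plate controls were DMSO wells with completed reaction for no effect and substrate without enzyme for full effect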
Active calls of the source: *. Most compounds without a hit are left out; they make up all but 3% or so of the library.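 The calls were made as follows, unless noted: active = mean inhibition above about 50% in the one-dose retest (limit read from the data); inactive = the rest.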

For Cc1ccc(C(=O)Nc2ccc3c(c2)OCCO3)c(Cl)c1 the results were C8 TRAIL sens 82.9*, SENP6 block 89.1*, SENP7 block 84.7*, SENP8 block-1 10.0, SENP8 block-2 78.0*, SENP8 confirm 81.4*, SENP6 confirm 78.6*, SENP7 confirm 93.7*, Casp3 SENP sel 86.8* and Luc interf 81.8*.
N#Cc1ccc(C#Cc2ccc3oc4ccccc4c(=O)c3c2)cc1 was read as C8 TRAIL sens 1.9, SENP6 block -18.1, SENP7 block -1.9, SENP8 block-1 -246.9 and SENP8 block-2 -4.5.
COc1ccc(-n2c(C)cc(C3=NNC(=NC4CC4)SC3)c2C)cc1 was read as PPC-1+TRAIL kill 2.3, C8 TRAIL sens 4.2 and SENP8 block-1 -12.5.
Screening CCCNC(=O)C1CC(=O)N(c2ccc(OCc3ccc(F)cc3)cc2)C1 (stereo unspecified) returned C8 TRAIL sens 29.2, SENP6 block 86.8*, SENP7 block 87.7*, SENP8 block-1 6.2, SENP8 block-2 87.2*, SENP8 confirm 43.7, SENP6 confirm 55.9*, SENP7 confirm 70.9*, Casp3 SENP sel 94.4* and Luc interf 15.2.
Screening O=[N+]([O-])c1cccc(NN=Nc2ccccc2)c1 returned C8 TRAIL sens 3.3, SENP6 block 63.8*, SENP7 block 69.0*, SENP8 block-1 25.4, SENP8 block-2 70.0*, SENP8 confirm 71.1*, SENP6 confirm 68.7*, SENP7 confirm 88.5*, Casp3 SENP sel 35.5 and Luc interf 67.2*.
For C/C=C(/C)C(=O)OC1CC(C)(C)C[C@H]2C3=CC[C@@H]4[C@@]5(C)CCC(O[C@@H]6O[C@@H](C(=O)O)[C@@H](O)C(O[C@@H]7OC[C@H](O)[C@@H](O)[C@@H]7O[C@@H]7OC(CO)C(O)[C@@H](O)[C@@H]7O)C6O[C@@H]6OC(CO)C(O)C(O)C6O)[C@@](C)(CO)[C@@H]5CC[C@]4(C)[C@]3(C)CC(O)[C@@]12CO (stereo partly specified) the results were C8 TRAIL sens -3.0, SENP6 block -2.7, SENP7 block 3.4, SENP8 block-1 1.2 and SENP8 block-2 0.9.
Screening O=C(NCCO)C(=O)NCC(c1cccs1)S(=O)(=O)c1ccc(F)cc1 (stereo unspecified) returned C8 TRAIL sens 3.9 and SENP8 block-1 17.2.
Screening CCN(CC)S(=O)(=O)c1ccc(N=Nc2c(C)[nH]n(C(N)=S)c2=O)cc1 returned PPC-1+TRAIL kill 13.9, C8 TRAIL sens 14.8, SENP6 block 54.3*, SENP7 block 17.9, SENP8 block-1 36.0, SENP8 block-2 17.3, SENP8 confirm 41.2, SENP6 confirm 37.4, SENP7 confirm 72.5*, Casp3 SENP sel 56.5* and Luc interf 18.1.
`COc1ccc(/C(N)=N/OC(=O)c2cc(-c3ccccc3)nc3ccccc23)cc1` gave PPC-1+TRAIL kill 18.0, C8 TRAIL sens 44.2, SENP6 block -26.9, SENP7 block -2.9, SENP8 block-1 -96.1 and SENP8 block-2 -9.7.
Screening COc1ccc2occ(C(=O)c3cccs3)c2c1 returned PPC-1+TRAIL kill 10.5, C8 TRAIL sens 29.4, SENP6 block 68.6*, SENP7 block 52.4*, SENP8 block-1 8.9, SENP8 block-2 29.7, SENP8 confirm 55.6*, SENP6 confirm 57.8*, SENP7 confirm 84.3*, Casp3 SENP sel 51.6* and Luc interf 62.0*.
`CCN1CCN(C(=O)CSc2cc(=O)n(C)c3ccccc23)CC1` gave PPC-1+TRAIL kill 2.9, C8 TRAIL sens -0.9, SENP6 block -14.6, SENP7 block 89.8*, SENP8 block-1 -12.9, SENP8 block-2 -1.2, SENP8 confirm 8.2, SENP6 confirm 4.9, SENP7 confirm 4.1, Casp3 SENP sel 0.2 and Luc interf 1.4.
For Cc1ccc(-c2noc(-c3c(C)noc3C)n2)cc1 the results were PPC-1+TRAIL kill 5.7, C8 TRAIL sens -8.3, SENP6 block 0.6, SENP7 block 32.2, SENP8 block-1 17.5 and SENP8 block-2 1.1.
